# Results from PubChem BioAssay.
# For some of these results: Measured potencies and affinities stand elsewhere. Activity calls are given as the source filed them. Unless noted, no cut-off is given here; in the data, nearly all actives have IC50 up to about 0.98 µM.
# Test system: not listed separately
# Test: inhibition of 3D7 malaria parasite growth – strain 3D7 (AID 2306; call rule not given here;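 note: 0% = DMSO wells and 100% = chloroquine plus artemisinin control wells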)
# Conditions: P. falciparum 3D7 erythrocytic growth, LDH absorbance, 72 h; at 2 µM; stronger effect = higher value
row,SMILES,growth inhibition
1,O=C(/C=C/c1c(Cl)cccc1Cl)NC1CCC(CN2[C@@H]3CC[C@H]2CC(c2c[nH]c4ccccc24)C3)CC1 (stereo not given in full),95% (active)
2,N#Cc1ccc(N(CC(=O)NCCc2ccccc2)CC2CC2)c2ccccc12,99% (active)
3,CC(Cc1ccc(-c2nc3ccccc3[nH]2)cc1)NCC(O)c1cccc(C(F)(F)F)c1 (stereo not given),97% (active)
4,O=C(/C=C/C=C/c1ccccc1)NC1CCC(CN2CCC(c3c[nH]c4ccccc34)CC2)CC1 (stereo not given),100% (active)
5,CN(c1cc(NC(=O)c2ccc(F)cc2)ccn1)C1CCN(Cc2ccc(C#N)cc2)CC1,87% (active)
6,COc1cc(NCCCNC(=O)c2cn(Cc3ccccc3)c3ccccc23)nc2ccccc12,101% (active)

# Molecular target: Calcium-dependent protein kinase 1 (Plasmodium falciparum (isolate 3D7)) (UniProt P62344)
# Test: PfCDPK1 kinase inhibitors, biochemical, TCAMS library (AID 1159585);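 note: inhibitors leave more ATP so luminescence rises with inhibition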
# Conditions: recombinant PfCDPK1, Kinase-Glo ATP depletion luminescence
# Calcium-dependent protein kinase 1 (Plasmodium falciparum (isolate 3D7)), sequence (P62344 whole entry, looked up): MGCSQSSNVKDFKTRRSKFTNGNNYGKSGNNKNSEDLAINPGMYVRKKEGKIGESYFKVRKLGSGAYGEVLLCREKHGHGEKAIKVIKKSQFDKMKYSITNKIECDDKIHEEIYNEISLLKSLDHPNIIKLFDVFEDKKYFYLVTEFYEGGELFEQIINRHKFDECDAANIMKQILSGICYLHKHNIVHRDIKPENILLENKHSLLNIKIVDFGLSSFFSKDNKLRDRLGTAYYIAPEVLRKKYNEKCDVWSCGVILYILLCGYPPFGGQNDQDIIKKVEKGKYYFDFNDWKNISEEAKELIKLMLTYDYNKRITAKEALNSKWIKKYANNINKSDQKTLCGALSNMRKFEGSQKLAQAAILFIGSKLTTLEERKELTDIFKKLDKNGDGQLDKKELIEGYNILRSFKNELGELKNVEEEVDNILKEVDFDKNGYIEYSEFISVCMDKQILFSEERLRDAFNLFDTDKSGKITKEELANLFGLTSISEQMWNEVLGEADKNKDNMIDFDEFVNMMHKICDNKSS
row,SMILES,outcome
1,CCCCC/C=C/C(=O)NC1CCC(CN2CCC(c3c[nH]c4ccccc34)CC2)CC1 (stereo not given),inactive
2,COc1ccc(O)c(CN2CCN(c3cc(C)ccc3C)CC2)c1,inactive
3,CC[C@H]1CN2CC[C@H]1C[C@@H]2[C@@H](O)c1cc(Cl)nc2ccc(OC)cc12,inactive
4,CC(Cc1ccc(Sc2ccccc2)cc1)NCC(O)c1cccc(C(F)(F)F)c1 (stereo not given),inactive
5,CC(C)CCNC(=O)c1cc(C(=O)c2cc(F)ccc2O)cn(CCC(C)C)c1=O,inactive
6,O=C(/C=C/c1ccc(Cl)c(Cl)c1)N1CCC(CN2CCC(c3c[nH]c4ccc(O)cc34)CC2)CC1,inactive
7,Oc1ccc2[nH]cc(C3=CCN(CCc4ccccc4)CC3)c2c1,inactive
8,C/C=C1\CN2CC[C@H]1C[C@H]2[C@H](O)c1ccnc2ccc(O)cc12,inactive
9,CC[C@H]1CN2CC[C@@H]1C[C@H]2[C@H](O)c1cc(N2CCC(N3CCCCC3)CC2)nc2ccc(OC)cc12,inactive
10,S=C(NCC1CCCCC1)NC1CCC(CN2CCC(c3c[nH]c4ccccc34)CC2)CC1 (stereo not given),inactive
11,COc1cc(C=CC(=O)N2CCC(CN3CCC(c4c[nH]c5ccccc45)CC3)CC2)ccc1O,inactive
12,CCOc1ccc2nccc([C@@H](O)[C@@H]3C[C@@H]4CCN3C[C@@H]4CC)c2c1,inactive
13,CC1(CCCCN2CC=C(c3c[nH]c4ccccc34)CC2)C(=O)Nc2ccccc21 (stereo not given),inactive
14,CN1CC=C(c2c[nH]c3ccc(OC(=O)c4ccccc4)cc23)C1,inactive
15,Cc1[nH]c2c(C)cc(NS(C)(=O)=O)cc2c1C1CCN(CC2CCN(C(=O)/C=C/c3ccc(Cl)c(Cl)c3)CC2)CC1,inactive
16,COC(=O)c1ccc(CC(C)NCC(O)c2cccc(Cl)c2Cl)cc1 (stereo not given),inactive
17,Oc1ccc(CN2CCN(CCOC(c3ccc(F)cc3)c3ccc(F)cc3)CC2)cc1Cl,inactive

row,SMILES,outcome
1,COC(=O)c1ccc(CC(C)NCC(O)c2ccc(F)c(Cl)c2)cc1 (stereo not given),inactive
2,O=C(C=Cc1ccccc1Br)NC1CCC(CN2CCC(c3c[nH]c4ccccc34)CC2)CC1 (stereo not given),inactive
3,CC[C@H]1CN2CC[C@H]1C[C@H]2[C@H](O)c1cc(Cl)nc2ccc(OC)cc12,inactive
4,CC(=O)C1(c2ccccc2)CCN(CCC2(c3ccc(Cl)c(Cl)c3)CN(C(=O)Nc3cccc(C(F)(F)F)c3)CCO2)CC1 (stereo not given),inactive
5,Cc1[nH]c2ccccc2c1C1=CCN(CCCCC23CCCc4cccc(c42)NC3=O)CC1 (stereo not given),inactive
6,Oc1ccc2[nH]cc(C3=CCN(Cc4ccccc4)CC3)c2c1,inactive
7,CN1CC=C(c2c[nH]c3ccc(Sc4ccccc4)cc23)CC1,inactive
8,OC(CNC1CCCCCC1)c1ccc(Cl)c(Cl)c1 (stereo not given),inactive
9,CC[C@H]1CN2CC[C@H]1C[C@H]2[C@H](O)c1cc(-c2cccc(F)c2)nc2ccc(OC)cc12,inactive
10,COC(=O)c1ccc(CC(C)NCC(O)c2cccc(C(F)(F)F)c2)c(Cl)c1 (stereo not given),inactive
11,Cc1ccc(CC(C)NCC(O)c2cccc(Br)c2)cc1 (stereo not given),inactive
12,COc1ccc2[nH]cc(C3C[C@H]4CC[C@@H](C3)N4CCC3CCN(C(=O)/C=C/c4ccc(Cl)c(Cl)c4)CC3)c2c1 (stereo not given in full),inactive
13,CCOC(C(=O)OCC1CCCN1C(C)C)(c1ccccc1)c1ccccc1 (stereo not given),inactive
14,CN(C)c1cccc(NC(=O)NC2N=C(c3ccccc3)c3ccccc3N(CC(=O)N(C)c3ccccc3)C2=O)c1 (stereo not given),inactive
15,CC(=O)Nc1ccc2[nH]cc(C3CCN(CC4CCC(NC(=O)/C=C/c5ccc(Cl)c(Cl)c5)CC4)CC3)c2c1 (stereo not given),inactive
16,O=C(Cc1cc(=O)oc2cc(O)ccc12)NC1CCC(CN2CCC(c3c[nH]c4ccccc34)CC2)CC1 (stereo not given),inactive
17,COc1ccc(CN2CCN(CCOC(c3ccccc3)c3ccccc3)CC2)c(O)c1,inactive
